Inhibition data for 58 molecules are collected here from PubChem BioAssay AID602429 (Sanford-Burnham Center for Chemical Genomics, 2012).

Hit rate of the full screen: of about 360,000 compounds, about 1,200 (0.33%) were called active. Rule as the data show it: active = inhibition above about 37%; inactive = the rest. The sample as a whole holds a higher share of actives than the screen did.

The target of this assay is Small ubiquitin-related modifier 1 (Homo sapiens) (UniProt P63165). Kind of assay: SUMO1 binding to interaction partners, disruption – biochemical, uHTS, primary screen (AID 602429). The settings on record: SUMO1 binding to a labelled peptide, TR-FRET, 1 h; at 20 µM; hits give high values. On the technique in general: In TR-FRET formats the signal depends on donor and acceptor labels being close together.
Small ubiquitin-related modifier 1 (Homo sapiens), sequence (P63165 whole entry, looked up): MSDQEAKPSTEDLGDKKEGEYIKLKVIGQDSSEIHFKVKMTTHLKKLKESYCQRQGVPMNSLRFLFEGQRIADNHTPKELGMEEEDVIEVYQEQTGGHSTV
By inhibition is commonly meant the relative decrease from the control value, in per cent. For the molecule `CCn1c(O)c2ccc(C(=O)N=NC(=O)c3cccnc3)cc2c1O`, the inhibition is -19.8% (inactive).
In the case of `CCc1cc2cc(OC)ccc2nc1SCC(=O)Nc1cc(OC)c(OC)cc1C(=O)O` it was 4.88% (inactive); in that of `O=C1c2ccccc2C(=O)C1C(=O)C1CC1`, -16.1% (inactive).
In the case of `COCCNC(=O)Nc1ccc2nc(-c3ccco3)c(-c3ccco3)nc2c1`, the inhibition was 64.2% (active).
As to `OC(COc1ccccc1)CN1CCN(c2cccc(Cl)c2)CC1` (stereo not drawn), the inhibition was 49.6% (active).
Regarding `OCCc1ccc(NCCc2ccco2)cc1`, the inhibition was 4% (inactive).
For the molecule `CCCc1noc2c1/C(=N\O)CCC2`, the inhibition is 1.7% (inactive).
Take `CCCCCCC(=O)Nc1nc(C)c(-c2csc(Nc3cccc(OC)c3)n2)s1`: the inhibition is 40.2% (active).
In the case of `CCc1nc2ccc(C(=O)N(C)Cc3ccco3)cn2c1N(C)C(=O)Cc1ccccc1` it was 3.29% (inactive); in that of `COc1ccc(C(=O)N/N=C(\C)CC(=O)Nc2ccc(Cl)cn2)cc1`, -4.09% (inactive).
`CC(=O)N1c2ccc(S(=O)(=O)N3CCCC(C(=O)Nc4cccc(F)c4)C3)cc2CC1C` (stereo not drawn): the inhibition was 1.06% (inactive).
Regarding `O=C(O)c1ccccc1-c1ccccc1C(=O)Nc1ccccc1Br`, the inhibition was -0.773% (inactive).
Turning to `Cc1ccccc1C(=O)Nc1cccc(-c2nnc(SCC(=O)O)n2C)c1`, the inhibition is 3.31% (inactive).
Consider `CCOc1ccc(NC(=O)c2ccc(NC(=O)C3CCCO3)cc2)cc1` (stereo not drawn), for which the inhibition was 1.59% (inactive).
`COc1c(F)c(F)c(-c2csc(N)n2)c(F)c1F`: the inhibition is -2.44% (inactive).
Take `O=C(NCc1ccccc1)C(c1ccc(F)cc1)N1CCN(C(=O)C2CCCO2)CC1` (stereo not drawn): the inhibition is -1.69% (inactive).
In the case of `C#CC(C)(C)NC(=O)c1cnc(-c2ccccc2)nc1-c1ccccc1`, the inhibition is 1.04% (inactive).
For the molecule `COc1ccc(OCc2nnc3n2N=C(c2ccccc2)C(CC(=O)O)S3)cc1` (stereo not drawn), the inhibition was 10.5% (inactive).
`CCCS(=O)(=O)N1CCC(C(=O)NCCCN(C)Cc2ccccc2)CC1`: the inhibition is 3.93% (inactive).
As to `CN(Cc1ccco1)S(=O)(=O)c1nnc(NC(=O)c2ccccc2)s1`, the inhibition was 6.06% (inactive).
Regarding `Oc1ccc(N=Cc2sc3ccccc3c2Cl)cc1`, the inhibition is 43.8% (active).
Consider `O=c1[nH]c2ccccc2s1`, for which the inhibition is 0.972% (inactive).
`OC(COc1ccc2c(c1)CCC2)CN1CCN(c2cccc(Cl)c2)CC1` (stereo not drawn): the inhibition was 0.823% (inactive).
In the case of `O=C(Nc1nnc(SCc2c(Cl)cccc2Cl)s1)C1CCCO1` (stereo not drawn) it was 4.7% (inactive).
`O=C(Nc1nnc(CCc2ccccc2)s1)C1CCCO1` (stereo not drawn): the inhibition was 42.9% (active).
In the case of `COc1cc(C2C3C(=O)N(c4ccccc4)C(=O)C3ON2c2ccccc2)ccc1O` (stereo not drawn) it was 5.72% (inactive).
Turning to `CCN1C(=NCCc2cccnc2)N[C@@H](c2ccccc2)[C@H](C(=O)OC)[C@H]1C`, the inhibition is -3.87% (inactive).
As to `COc1ccc2c(CC(=O)Nc3nnc(C4CC4)s3)coc2c1`, the inhibition was -1.1% (inactive).
Turning to `COCOCCn1cc(CN2CCS(=O)(=O)N(Cc3ccc(-c4ccccc4)cc3)C(CC(C)C)C2=O)nn1` (stereo not drawn), the inhibition is 3.98% (inactive).
With `C[C@H]([C@@H](O)[C@@H](O)[C@@H](C)C(C)(C)C)[C@H]1CC[C@H]2C3CC[C@H]4C[C@H](OS(=O)(=O)O)[C@@H](OS(=O)(=O)O)C[C@]4(C)[C@H]3CC[C@]12C` (stereo partly drawn), the inhibition was 57.1% (active).
In the case of `Cn1c(SCC(=O)Nc2ccc(N3CCOCC3)cc2)nnc1C(F)(F)F`, the inhibition was 3.07% (inactive).
In the case of `COc1ccc2[nH]c3c(C)c4cc[n+](C)cc4c(C)c3c2c1` it was 61.3% (active); in that of `Cc1c(Cl)cccc1NC(=O)CCC(=O)N/N=C/c1ccco1`, -6.83% (inactive).
With `O=C(O)CC(CC(=O)N1CCOCC1)c1ccccc1` (stereo not drawn), the inhibition was 4.09% (inactive).
In the case of `O=C(Cn1cnc2c(nnn2Cc2ccc(F)cc2)c1=O)NCc1ccc2c(c1)OCO2`, the inhibition was 1.22% (inactive).
In the case of `O=C(CSc1nc(C2CC2)nc2ccccc12)Nc1ccc2c(c1)OCCO2` it was -1.95% (inactive); in that of `CCCCn1c(N)c(N(CC(C)C)C(=O)C2CSC3(C)CCC(=O)N23)c(=O)[nH]c1=O` (stereo not drawn), 2.07% (inactive).
In the case of `O=C(NCC1CCCO1)C1CCN(C2CCN(C(=O)C3CCCCC3)CC2)CC1` (stereo not drawn), the inhibition is 2.09% (inactive).
For the molecule `CCOc1ccc(-n2c(SCC(=O)Nc3cc(C(=O)O)ccc3Cl)nc3ccccc3c2=O)cc1`, the inhibition is 19.1% (inactive).
In the case of `COc1nc(N(C)C)nc(N2CC(=O)N(CCNS(=O)(=O)c3ccc(C)cc3)C2=N)n1` it was 44% (active); in that of `CCC(=O)c1ccc(OCC(O)CN2CCN(c3cccc(C(F)(F)F)c3)CC2)cc1` (stereo not drawn), -0.535% (inactive); in that of `CCN(CC)S(=O)(=O)N1CCC(C(=O)NC(C)CCc2ccccc2)CC1` (stereo not drawn), -0.482% (inactive).
In the case of `CCOc1ccc2[nH]c(=S)sc2c1` it was 6.23% (inactive); in that of `CN(C(=O)COC(=O)c1cc(-c2ccco2)nc2ccccc12)C1CCS(=O)(=O)C1` (stereo not drawn), 105% (active); in that of `Fc1cc(Br)ccc1NC(=S)Nc1cccnc1`, -2.62% (inactive).
Turning to `C=C(Br)CN1CCN(CC(=C)Br)CC1`, the inhibition is 1.02% (inactive).
For `CCCNC(=O)C1(C)CCN(C(=O)c2cc(F)ccc2C)C1` (stereo not drawn), the inhibition was -2.78% (inactive).
As for `Nc1ccc2nc3c(=O)[nH]c(=S)[nH]c3nc2c1`, the inhibition is 92.6% (active).
The figure for `O=C(Cn1nnc(-c2ccccc2)n1)N/N=C/c1ccc(-c2ccc(Cl)cc2)o1` is 7.31% (inactive); for `O=C(Nc1cccnc1)c1ccc(Cl)cc1[N+](=O)[O-]` it is -24.2% (inactive).
On to `COc1ccc(-c2c(-c3ccc(OC)cc3O)nc(C)nc2C(F)(F)F)cc1`, for which the inhibition was 3.81% (inactive).
For the molecule `Cc1ccc(NC(=O)Cn2sc3ccccc3c2=O)cc1`, the inhibition was 5.66% (inactive).
Take `COc1ccc(OCCCC(=O)Nc2nnc(C3CCCO3)s2)cc1` (stereo not drawn): the inhibition was 0.167% (inactive).
As for `COc1ccc(Cl)cc1NC(=O)CCS(=O)(=O)c1ccc(Br)cc1`, the inhibition is 71% (active).
For the molecule `O=C(Nc1cc2c3c(c1)C1CCCC1CN3CC1CCCC21)c1ccc([N+](=O)[O-])cc1` (stereo not drawn), the inhibition was -12.8% (inactive).
The figure for `COc1cc(C(=O)OCC(=O)NC23CC4CC(CC(C4)C2)C3)cc(OC)c1OC` is 5.78% (inactive).
Turning to `Cc1ccc(NC(=O)c2oc(=O)c3ccccc3c2-c2ccccc2)c(C)c1`, the inhibition was 3.85% (inactive).
In the case of `COc1ccc(C(=O)OCC(=O)Nc2ccc3[nH]c(=O)[nH]c3c2)c(OC)c1OC`, the inhibition is 45.3% (active).
